Pf growth 48h: P. falciparum growth inhibition at 48 hours (one generation); Potency, µM (highest dose often 28.7 µM), without a hit: at the highest dose activity change, negative = inhibition, actives largely listed as inhibitors; 5.9% of 310,000 active; P. falciparum luciferase growth in erythrocytes, 48 h; also: potency is read from the fitted curve at half-maximal effect; % is scaled to controls: 0 for no effect and ±100 for the full control effect
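Luciferase-expressing P. falciparum in infected erythrocytes (2% hematocrit, 0.1% parasitemia final) in RPMI 1640/0.5% Albumax were exposed to compound for 48 hours at 37 C, 5% CO2; growth read as luminescence.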
Pf growth 96h: inhibits malaria parasite growth, 96 h; 6.9% of 320,000 active; P. falciparum luciferase reporter growth, 96 h; Potency, µM (titrated, usually from 28.7 µM), for inactives: top-dose activity change, negative = inhibition, usual class: inhibitors; also: potency is read from the fitted curve at half-maximal effect; % is scaled to controls: 0 for no effect and ±100 for the full control effect
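Plates of compound plus infected erythrocytes (2% hematocrit, 0.05% parasitemia final) incubate 96 hours, 37 C, 5% CO2. Detection reagent added; reduced luminescence from the parasites' luciferase reporter flags inhibition.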
NS1 function inh: inhibitors of influenza NS1 protein function; Potency, µM (highest dose often 46.1 µM), for the others: at the top dose activity, positive = more growth; 0.4% of 270,000 active; AID 2326; calls by dose curve; also: potency is read from the fitted curve at half-maximal effect; actives are rising curves; nearly all actives have a fitted effect of over 50% in size
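A cell-based growth assay was used: compounds that relieve NS1-induced slow growth of budding yeast raise OD600. Assay medium was yeast nitrogen base with ammonium sulphate and -URA supplement, pH 6.0, with 2% galactose.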
CHX counter: counter-screen hit for Shiga toxin inhibitors, cycloheximide; max response, %; 12% of 300,000 active; cell reporter, cycloheximide protein synthesis inhibition counterscreen; in the data active = max response mostly above about 13%, no sharp cut-off; inactive = mostly below about 14%; also: read at 38.3 µM for the half of the compounds with a filed dose; 0% is about no effect
Shiga toxin inh: blocks Shiga toxin action in Vero cells. Vero cells, Shiga toxin protein synthesis inhibition reporter. inhibition, % at 38.7 µM. 9.2% of 290,000 active. AID 2315; in the data active = inhibition mostly above about 28%, no sharp cut-off; inactive = mostly below about 43%; also: 0% is about no effect
* = called active by the depositor; i = inactive; ? = inconclusive; . = not tested or not shown; [ ] = dose if it differs, or a comment. Most compounds without a hit are left out; they make up all but 21% or so of the library. Unless noted, calls follow the shape of the dose curve; as a rule, active = well fitted inhibition curve with a large enough effect; inconclusive = small, poorly fitted or top-dose-only effect, or another doubt; inactive = no such curve, though single readings can be large or run the other way.

SMILES | Pf growth 48h | Pf growth 96h | NS1 function inh | CHX counter | Shiga toxin inh
CCOc1ccccc1/C=C(/C#N)C(N)=O | 4% | ? | ? | 1 | -4
CCc1nnc(NC(=O)c2ccc3c(c2)C(=O)N(C(C)(C)C)C3=O)s1 | 34% | 47% | 9% | 17* | 38
Cn1ncc(N=Cc2c(O)ccc3ccccc23)c1C(=O)Nc1cccc(Cl)c1 | 4% | ? | . | 1 | 26
CCNC(=S)Nc1sc2c(c1C#N)CCC(C)C2 (configuration not stated) | ? | 5.9µM* | -65% | 9 | 21
O=C(NCCCn1ccnc1)c1noc2c1CCc1ccccc1-2 | -11% | 28% | -19% | 1 | 47
COc1cccc(C(=O)Nc2ccc(N3CCN(Cc4ccccc4)CC3)cc2)c1 | . | ? | 8% | 13 | 43*
COc1ccc(/C=C(/NC(=O)c2ccco2)C(=O)N2CCOCC2)cc1 | 22% | ? | -4% | -4 | -11
COc1cc(CCCN2C(=S)NC[C@H]2Cc2ccc(O)cc2)cc(OC)c1OC | 10% | -1% | 1% | 1 | -8
CC(Cc1cccs1)NC(=O)Nc1ccc([N+](=O)[O-])cc1 (configuration not stated) | -13% | 0% | -42% | 30* | 73*
COc1ccc(CCN(C)C(=O)CSc2nnnn2C)cc1OC | 27% | 10µM* | . | 0 | 15
O=C(CSc1nnc(NC(=O)c2ccccc2C(=O)O)s1)Nc1ccccc1Cl | -27% | 13µM* | . | -2 | -2
CC(/C=N/NC(=O)c1ccc2nc(C)[nH]c2c1)=C\c1ccccc1 | 33% | ? | -4% | 14 | 16
CCOc1ccccc1-c1noc(CCC(=O)Nc2cccnc2)n1 | 11% | 8.3µM* | 13% | 5 | -2
CC1Cc2nc(SCC(=O)Nc3ccc(F)cc3)n(C)c(=O)c2S1 (configuration not stated) | ? | ? | -41% | -5 | -4
COc1cccc(C(=O)Nc2ccc3c(c2)C(=O)N(CC2CCCO2)C3=O)c1 (configuration not stated) | ? | -16% | -9% | 44* | 55*
O=C(N/N=C\c1ccccc1F)c1ccc(-c2ccccc2)cc1 | -8% | -19% | -1% | 36* | 28
Cc1ccc(SC[C@H](c2ccccc2)N2CCN(C)CCC2=O)cc1 | 36% | 44% | -5% | 44* | 97*
Cc1cccc(NC(=O)Nc2cnccn2)c1 | 20% | -32%[1.15 µM] | 3% | 18 | 40
O=C(c1ccccc1Cl)N(Cc1ccc(Br)cc1)N1C(=O)CCC1=O | -7% | 38%[5.75 µM] | -3% | -1 | -14
NC(N)=N/N=C/c1ccc(OCc2ccc(Cl)cc2)cc1 | 0.33µM* | 2.3µM* | -57% | 15 | 27
O=C(NC(=S)N1CCN(C/C=C/c2ccccc2)CC1)c1ccc(F)cc1 | 10µM* | ? | -17% | 1 | 14
CN(C)c1ccc(/C=N/NC(=O)c2nonc2N)cc1[N+](=O)[O-] | 2% | 13% | -3% | 41* | 133*
O=C(NNC1=Nc2ccccc2SC1)c1cccc([N+](=O)[O-])c1 | ? | 10µM* | -3% | 0 | 14
COc1ccc(-c2cc(C(F)(F)F)nc(-n3ccnc3)n2)cc1 | 43% | ? | . | 17 | 24
O=C(CNC(c1ccccc1)c1ccccc1)NCc1ccccc1Cl | ? | ? | -35% | -8 | -18
SMILES | Pf growth 48h | Pf growth 96h | NS1 function inh | CHX counter | Shiga toxin inh
Cn1c(SCc2ccccc2)nnc1-c1ccc2c(c1)OCO2 | 69% | 36% | 0% | 49* | 75*
S=C(NCc1ccco1)N1CCN(c2ccc(Cl)cc2)CC1 | -10% | ? | 2% | 7 | 18
CC(C)=C(NC(=O)c1ccccc1)C(=O)N/N=C/c1ccc(O)cc1 | 48% | ? | 5% | 31* | -2
CCN(CC)c1ccc(C(=O)NNC(=O)CN2C(=O)NC3(CCCCC3)C2=O)cc1 | -13% | -13% | . | . | .
C=C(C)CNC(=S)Nc1sc2c(c1C(=O)OCC)CC(C)(C)OC2 | 2% | ? | 12% | -2 | -6
CCS(=O)(=O)N1Cc2ccccc2CC1C(=O)N(C)CC(=O)Nc1cccc(F)c1 (configuration not stated) | 27% | 22% | . | . | .
O=S(=O)(NC1=NCCC1)c1ccc(F)cc1F | 0% | 20% | 1% | -3 | 12
C=C(C)c1cccc(C(C)(C)NC(=O)Nc2cc(C)ccn2)c1 | 16% | ? | -6% | 30* | 92*
Cc1cccc(C)c1NS(=O)(=O)c1cc2c3c(c1)CCN3C(=O)CC2 | -6% | 1% | . | . | .
C=C[C@@H]1[C@@H](C)[C@H](C)C(=O)C([C@H](O)C(C)C)[C@@H]1C (some centres not stated) | . | . | . | -4 | -8
O=C(NCCNc1ccnc2cc(Cl)ccc12)c1ccccc1F | 0.47µM* | 5% | 2% | 1 | -4
CC(=O)c1ccc(N2CCN(c3ccnc4cc(Cl)ccc34)CC2)cc1 | 10µM* | 6.6µM* | 1% | -5 | -4
O=C1N=C(N2CCCCC2)SC1=C1CCCCC1 | 93% | . | -8% | 33* | 114*
Cc1cc2c(c(/C=C/C(=O)c3ccccc3)c1)OC1(C=C2)Oc2ccccc2C(=O)N1C (configuration not stated) | ? | ? | . | 9 | -5
COc1ccc(CCN(C)C(=O)Cc2ccc(-c3ccccc3)cc2)cc1OC | ? | ? | -16% | 22* | -7
COc1cc(Cl)ccc1OCc1cc(C(=O)NC(C)Cc2cccnc2)no1 (configuration not stated) | 8% | 14% | -45% | 48* | 53*
O=C(NCC(=O)N1CCN(Cc2ccccc2)CC1)c1ccc(Cl)cc1 | 1% | 38% | 12% | 18* | 9
O=C(NCC(c1ccco1)N1CCCC1)c1cc2cc(Cl)ccc2o1 (configuration not stated) | ? | 9.3µM* | . | . | .
COc1ccccc1NC(=O)C1(c2ccccc2)CCCC1 | -16% | 29% | -7% | -3 | -9
CC(=O)c1cccc(NC(=O)c2sc(Cl)nc2C)c1 | -9% | ? | -30% | 12 | .
CC(C)[C@H](NC(=O)N1CCn2c1nc1ccccc12)C(=O)N[C@H](C(=O)O)c1ccccc1 | 13% | ? | 12% | 2 | 8
CC(C)(C)N1C(=O)c2ccc(C(=O)Nc3ccc(O)cc3)cc2C1=O | 26% | i | 4% | 23* | 46*
O=c1c(=Nc2ccccc2O)c(=O)c2ccccc12 | 15% | 9% | -2% | 21* | 108*
COc1ccccc1OCC(=O)Nc1cc(Cl)ccc1N1CCCCC1 | 10µM* | ? | . | . | .
CC(C)CNC(=S)NC1CC2CCCC(C1)N2Cc1ccco1 (configuration not stated) | -17% | 12µM* | 1% | -2 | -18
O=[N+]([O-])c1cc(S(=O)(=O)Nc2cccc(Cl)c2)ccc1N/N=C/c1ccc(N2CCOCC2)cc1 | 1.9µM* | ? | 1% | 2 | 17
